Compound activity (PubChem BioAssay)
In the library only some 6.7% were active in any assay of this set; here they are far more common.
T cruzi growth-1 = blocks T. cruzi growth in NIH3T3 culture | T. cruzi beta-gal in NIH3T3, GalScreen luminescence, 90 h | inhibition, % at 8.34 µM | hit rate 5.9% among 77,000 | AID 624255;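 active means mean inhibition above about 93%, with at least 55% of replicates each passing it, limit read from the data, passing the limit was not always enough; inconclusive means only one of those two conditions holds; inactive means neither condition holds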
Pf Dd2 growth = inhibitors of Plasmodium falciparum Dd2 growth; P. falciparum Dd2 growth, SYBR Green, 72 h; stronger effect = lower value; activity change, % at 10 µM; hit rate 2.3% among 94,000; in the data active means activity change below about -80%; inconclusive means no clear call, values can overlap the other calls
C diff HTS = C. difficile growth inhibition; hit rate 0.25% among 86,000; AID 1259249; growth activity, negative = inhibition, % at 16 µg/mL (by protocol); Clostridium difficile clinical isolate growth, OD600, 24 h; stronger effect = lower value;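 active means mean growth activity at or below -80% and every replicate also at or below -80%; inconclusive means mean at or below -80% but some replicate above -80%; inactive means mean growth activity above -80%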;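 further: 0% = DMSO wells and -100% = levofloxacin 16 µg/mL wells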
T cruzi growth-2 = blocks T. cruzi growth in NIH3T3 host cells; shares compounds with T cruzi growth-1; T. cruzi beta-gal in NIH3T3, GalScreen luminescence, 90 h; inhibition, % at 8.35 µM; hit rate 72% among 5,600;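 active means mean replicate inhibition above about 95% and at least 55% of replicates individually reaching it, limit read from the data; inconclusive means only one of the two criteria is met; inactive means neither criterion is met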
T cruzi growth-3 = Trypanosoma cruzi proliferation inhibition. shares compounds with T cruzi growth-1. T. cruzi beta-gal in NIH3T3, GalScreen luminescence, 90 h. inhibition, % at 2.09 µM. hit rate 21% among 5,600;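 active means mean inhibition above about 95%, with at least 55% of replicates also reaching it, limit read from the data; inconclusive means meets just one of the two conditions; inactive means meets neither condition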;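 further: plate controls were neutral control median for no effect and positive control median for full effect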
NIH3T3 tox = cytotoxicity in mouse NIH/3T3 fibroblasts; shares compounds with T cruzi growth-1; NIH/3T3 viability, CellTiter-Glo ATP luminescence, 90 h; cytotoxicity (signal decrease), % at 8.35 µM; hit rate 14% among 5,600; AID 651742;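 active means mean signal decrease across replicates above about 35% based on untreated-well scatter, with enough replicates individually passing, limit read from the data; inconclusive means no rule stated though some were filed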;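 further: 0% = median of neutral control wells and 100% = median of positive control wells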
3T3 cytotox 2 = NIH/3T3 (mouse) viability loss. shares compounds with T cruzi growth-1. NIH/3T3 viability, CellTiter-Glo ATP luminescence, 90 h. inhibition, % at 24.9 µM. hit rate 56% among 5,600. AID 651744;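 active means mean loss of cell viability signal at or above a set limit, and enough replicates individually reaching it; inconclusive means meets only the mean limit or only the replicate share; inactive means meets neither condition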;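 further: 0% = median of neutral control wells and 100% = median of positive control wells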
* hit, by the source's call.

How did COc1ccccc1CNC(=O)C[C@@H]1C[C@@H]2c3cc(NC(=O)Nc4ccc(C(F)(F)F)cc4)ccc3O[C@@H]2[C@H](CO)O1 do in these assays?
T cruzi growth-1: 125*; Pf Dd2 growth: -24; C diff HTS: 6; T cruzi growth-2: 111*; T cruzi growth-3: 66; NIH3T3 tox: 4; 3T3 cytotox 2: 27

What do the screens show for `COc1ccc(NC(=O)Nc2ccc3c(c2)C(=O)N([C@H](C)CO)C[C@@H](C)[C@H](CN(C)S(=O)(=O)c2ccc(F)cc2)OCCCC[C@H](C)O3)cc1`?
T cruzi growth-1: 58; Pf Dd2 growth: -57; C diff HTS: -4

What do the screens show for `O=C(Nc1ccc(F)cc1)N1C[C@H]2[C@@H](c3ccccc31)[C@H](CO)N2C(=O)Cc1ccncc1`?
T cruzi growth-1: 42; Pf Dd2 growth: -6; C diff HTS: 4

Results for C[C@@H]1CN([C@@H](C)CO)C(=O)c2cc(C#Cc3cccnc3)cnc2O[C@H]1CN(C)C ?
T cruzi growth-1: 34; Pf Dd2 growth: -14; C diff HTS: 0

Results for COc1ccccc1-c1ccc([C@H]2[C@@H](CO)N3CCCCN(C(=O)CN4CCOCC4)C[C@@H]23)cc1 ?
T cruzi growth-1: inconclusive; Pf Dd2 growth: 19; C diff HTS: -8; T cruzi growth-2: 76; T cruzi growth-3: 71; NIH3T3 tox: 27; 3T3 cytotox 2: 65*

What do the screens show for `CO[C@H]1CN(C)C(=O)c2ccc(NC(=O)C3CCOCC3)cc2OC[C@H](C)N(C(=O)c2ccccc2)C[C@@H]1C`?
Pf Dd2 growth: 2; C diff HTS: 5

How did C[C@@H]1CN([C@@H](C)CO)C(=O)Cc2cc(NC(=O)CCN3CCOCC3)ccc2O[C@H]1CN(C)C(=O)Nc1ccccc1 do in these assays?
T cruzi growth-1: 6; Pf Dd2 growth: 37; C diff HTS: 0

Results for C[C@H](CO)N1C[C@H](C)[C@H](CN(C)Cc2ccc(F)cc2)Oc2ncc(C#Cc3cccnc3)cc2C1=O ?
Pf Dd2 growth: -29; C diff HTS: 3

How did C[C@H](O)C#Cc1ccc([C@H]2[C@@H](CO)N3CCCCN(S(=O)(=O)c4ccccc4)C[C@H]23)cc1 do in these assays?
T cruzi growth-1: 19; Pf Dd2 growth: -17; C diff HTS: -5

What do the screens show for `C[C@H]1CN([C@@H](C)CO)C(=O)c2cc(NC(=O)C3CC3)ccc2O[C@@H]1CN(C)Cc1ccc(C(=O)Nc2ccccc2N)cc1`?
T cruzi growth-1: 62; Pf Dd2 growth: -18; C diff HTS: 2

What do the screens show for `COc1ccccc1-c1ccc([C@H]2[C@@H](CO)N(C(=O)NC(C)C)[C@H]2C#N)cc1`?
T cruzi growth-1: 63; Pf Dd2 growth: 28; C diff HTS: -1

How did COc1ccc(S(=O)(=O)N(C)C[C@H]2OCCCC[C@@H](C)Oc3ccc(NC(=O)Nc4ccc(F)cc4)cc3C(=O)N([C@@H](C)CO)C[C@@H]2C)cc1 do in these assays?
T cruzi growth-1: inconclusive; Pf Dd2 growth: -66; C diff HTS: 1

Results for COc1ccc2c3c(n(C)c2c1)[C@@H](CO)N(C(=O)Nc1ccc(F)cc1)CC31CN(Cc2cccnc2)C1 ?
Pf Dd2 growth: -72; C diff HTS: -1

How did COc1ccc(C#Cc2ccc([C@H]3[C@@H](CO)N4CCCCN(C(=O)Nc5ccccc5F)C[C@@H]34)cc2)cc1 do in these assays?
T cruzi growth-1: 140*; Pf Dd2 growth: -79; C diff HTS: -8; T cruzi growth-2: inconclusive; T cruzi growth-3: 114*; NIH3T3 tox: inconclusive; 3T3 cytotox 2: 40*

What do the screens show for `C[C@@H]1CN([C@@H](C)CO)C(=O)c2cc(C#CC3CCCCC3)cnc2O[C@@H]1CN(C)C(=O)NC1CCCC1`?
T cruzi growth-1: 100*; Pf Dd2 growth: -51; C diff HTS: -3; T cruzi growth-2: 107*; T cruzi growth-3: 75; NIH3T3 tox: 33; 3T3 cytotox 2: 100*

How did CCNC(=O)[C@H]1[C@H](CO)[C@H]2Cn3c(ccc(-c4cncnc4)c3=O)[C@H]2N1Cc1ccc2c(c1)OCO2 do in these assays?
T cruzi growth-1: 70; C diff HTS: -4

Results for COc1cccc(-c2ccc3c(c2)O[C@H](CN(C)C(=O)C2CCOCC2)[C@H](C)CN([C@@H](C)CO)S3(=O)=O)c1 ?
Pf Dd2 growth: -3; C diff HTS: -1

How did CO[C@H]1CN(C)C(=O)c2cc(NC(C)=O)ccc2OC[C@H](C)N(C(=O)Cc2cccnc2)C[C@@H]1C do in these assays?
T cruzi growth-1: -48; Pf Dd2 growth: 11

What do the screens show for `C[C@H]1CN([C@@H](C)CO)C(=O)c2c(c3ccccc3n2C)-c2ccccc2CO[C@@H]1CN(C)Cc1cccc(F)c1`?
Pf Dd2 growth: -75; C diff HTS: 16

Results for C[C@@H]1CCCCO[C@@H](CN(C)Cc2ccc(Cl)c(Cl)c2)[C@@H](C)CN([C@H](C)CO)C(=O)c2cc(NC(=O)C3CCCCC3)ccc2O1 ?
T cruzi growth-1: 107*; Pf Dd2 growth: -38; C diff HTS: 6; T cruzi growth-2: 107*; T cruzi growth-3: inconclusive; NIH3T3 tox: -16; 3T3 cytotox 2: 0

What do the screens show for `Cc1cccc(-c2ccc([C@H]3[C@@H](CO)N4CCCCN(C(=O)c5ccc6c(c5)OCO6)C[C@H]34)cc2)c1`?
T cruzi growth-1: 120*; Pf Dd2 growth: -34; C diff HTS: 0; T cruzi growth-2: 98*; T cruzi growth-3: 105*; NIH3T3 tox: 44*; 3T3 cytotox 2: 107*

What do the screens show for `C[C@@H]1CN([C@@H](C)CO)C(=O)c2cc(C#CCc3ccccc3)cnc2O[C@@H]1CN(C)Cc1cccnc1`?
T cruzi growth-1: 101*; Pf Dd2 growth: -53; C diff HTS: -7; T cruzi growth-2: 79; T cruzi growth-3: -10; NIH3T3 tox: -10; 3T3 cytotox 2: -9

How did COc1cccc(S(=O)(=O)N2CCCCN3[C@H](CO)[C@@H](c4ccc(C#CC(C)C)cc4)[C@H]3C2)c1 do in these assays?
T cruzi growth-1: 82; Pf Dd2 growth: -38; C diff HTS: 21

How did C[C@H]1CCCCO[C@@H](CN(C)C(=O)Nc2ccc(C(F)(F)F)cc2)[C@@H](C)CN([C@@H](C)CO)C(=O)c2cc(NC(=O)c3ccccc3)ccc2O1 do in these assays?
T cruzi growth-1: 102*; Pf Dd2 growth: -84*; C diff HTS: 11; T cruzi growth-2: 108*; T cruzi growth-3: 113*; NIH3T3 tox: -5; 3T3 cytotox 2: 19
